PubChem BioAssay AID463 (The Scripps Research Institute Molecular Screening Center, 2006)
In all, about 56,000 compounds went through this assay and about 710 (1.3%) were called active. The sample holds actives, similar compounds and a random draw of the others, so the mix is not that of the screen. Unmarked numbers belong to inactive results.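 Rule for the calls: active = inhibition above the mean inhibition of all tested compounds plus 3 SD (cut at about 28% in these data); inactive = the rest.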

Experiment: Jurkat cell viability reduction – Jurkat E6.1, 60K MLSMR library, cytotoxicity control, primary screen (AID 463)
Conditions: Jurkat E6.1 viability, ATP luminescence, 48 h; at 4 µM; hits give high values
For `CCOC(=O)c1c(-c2ccc(C)cc2C)csc1NC(=O)CSc1nnnn1C`, the inhibition was 28.5% (active). In the case of `COC(=O)c1[nH]c2ccccc2c1NS(=O)(=O)c1ccc(OC)cc1OC`, the inhibition is reported as -1.9%. For `CCOC(=O)C1=C(C)NC(C)=C(C(=O)OCC)C1C1=COCCO1`, the inhibition was -5.9%. `COc1ccc(OC)c2c1sc(=NC(=O)CN1C(=O)CCC1=O)n2C` showed an inhibition of 1.4%. `Cc1ccc(OCC(=O)Nc2ccc(-c3nc4ncccc4o3)cc2)cc1` showed an inhibition of -9.9%. `Cn1c(NC(=O)c2ccc3c(c2)OCO3)cc(=O)n(C)c1=O` gave an inhibition of -10.9%. With `Cc1ccc(C2c3c(oc4ccc(C)cc4c3=O)C(=O)N2CCCN2CCOCC2)cc1` (stereo unspecified) the inhibition was 3.9%. For `CCOCCCNC(=O)Cc1cc(=O)[nH]c(=O)[nH]1`, the inhibition was -4.5%. `CCc1ccc(N(CC)c2ncnc3nc[nH]c23)cc1` gave an inhibition of 0.9%. With `CC(C)Oc1ccc(C(=O)Nc2cc(=O)n(C)c(=O)n2C)cc1` the inhibition was 2.6%. For `O=C(Nc1ccc(S(=O)(=O)N2CCCC2)cc1Cl)C1=COCCO1`, the inhibition was 10.5%. In the case of `O=C(c1ccccc1)c1cccn1CC(=O)N1CCN(c2ccc(F)cc2)CC1`, the inhibition is reported as -0.4%. With `COc1ccc(N(Cc2cc3cc(OC)ccc3[nH]c2=O)S(C)(=O)=O)cc1` the inhibition was 8.7%. Compound `CCC(=O)Nc1ccc2c(c1)nc(CCN1CCN(C)CC1)n2C` has an inhibition of 7.5%. Compound `O=C1CCC(Cc2ccccc2)N1` (stereo unspecified) has an inhibition of 0.5%. `CCOC(=O)c1[nH]c2c(c1C)C(=O)CC(c1ccc(N(C)C)cc1)C2` (stereo unspecified) gave an inhibition of 1%. Compound `Cc1ccc(S(=O)(=O)NC(=O)N2CCCC(C)(C)C2)cc1` has an inhibition of -5.4%. Compound `CCC(=O)c1ccc(OCC(O)CN2C(=O)NC(C)(C)C2=O)cc1` (stereo unspecified) has an inhibition of -6.4%. For `COc1ccc(OC)c(N=Cc2c(O)[nH]c3ccccc23)c1`, the inhibition was -1%. In the case of `COc1ccc(NS(=O)(=O)c2ccc(NC(C)=O)cc2)cc1OC`, the inhibition is reported as 31.3% (active). Compound `CC1COC2C(O1)N(S(C)(=O)=O)CCN2S(C)(=O)=O` (stereo unspecified) has an inhibition of -1.8%. For `CCCOC(=O)c1[nH]c2c(c1C)C(=O)CC(c1cc(OC)c(OC)c(OC)c1)C2` (stereo unspecified), the inhibition was 45.9% (active). For `CC(C)Cc1cc(C(=O)NCCc2ccccc2)no1`, the inhibition was 6%. Work on `O=C(Nc1cccc(F)c1)c1ccc(S(=O)(=O)N2CCCC2)cc1` yielded an inhibition of 1.7%. Compound `CC(=O)Oc1ccc(C)cc1N1C(=O)c2ccc(C(=O)O)cc2C1=O` has an inhibition of -10.1%. Compound `COc1ccc(C(=O)Nc2ccc(S(=O)(=O)Nc3onc(C)c3C)cc2)cc1OC` has an inhibition of -3.3%. With `COc1ccc(CCNS(=O)(=O)c2ccc(C(=O)NCc3ccco3)cc2)cc1OC` the inhibition was 0.2%. With `COc1ccc(-c2n[nH]c(C)c2-c2ccc(OC)c(OC)c2)c(O)c1` the inhibition was 52% (active). Compound `CCOc1cc(CN2CCN(C(=O)CC(C)C)CC2)ccc1OC` has an inhibition of -0.1%. With `O=C1c2ccccc2-c2ncnc3c(N4CCOCC4)cc(N4CCOCC4)c1c23` the inhibition was 6.4%. In the case of `Cc1cc(NC(=O)CSCc2nc(-c3cccc(Cl)c3)oc2C)no1`, the inhibition is reported as 0.8%. `Cc1nc2ccc(NC(=O)N3CCC(c4ccccc4)C3)cc2nc1C` (stereo unspecified) gave an inhibition of -3.3%. In the case of `CCOc1cc(C(=O)N2CCc3cc(OC)c(OC)cc3C2)ccc1OC(F)F`, the inhibition is reported as 98.3% (active). In the case of `Cc1ccccc1C(=O)NCCN=C1NS(=O)(=O)c2ccccc21`, the inhibition is reported as 3.3%. `Cc1ccc(N(CC(O)CN2CCCC2)S(=O)(=O)c2ccccc2)cc1` (stereo unspecified) gave an inhibition of 2.6%. Compound `CCC(=O)Nc1ccc(C(=O)Nc2ccc3c(c2)C(=O)N(CC2CCCO2)C3=O)cc1` (stereo unspecified) has an inhibition of -3.3%. In the case of `CCCCC(=O)Nc1ccc(C(=O)NCCCn2ccnc2)cc1`, the inhibition is reported as 57% (active). Work on `O=C(Oc1cccnc1)c1cc2ccccc2oc1=O` yielded an inhibition of 4.5%. For `COc1ccc(C)c(Cn2c(-c3nonc3N)nc3ccccc32)c1`, the inhibition was 75.3% (active). `COc1ccc(S(=O)(=O)N2CCOCC2)cc1C(=O)Nc1nc2ccccc2s1` gave an inhibition of -2.5%. Work on `NC(=O)CSC1=Nc2ccccc2C2=NC(CCC(=O)NCc3ccc(F)cc3)C(=O)N12` (stereo unspecified) yielded an inhibition of 4.5%. For `CCC(=NC1CC(C)(C)NC(C)(C)C1)C1=C(O)CC(C)(C)CC1=O`, the inhibition was -4.2%. In the case of `OCCNCCCCOc1ccccc1F`, the inhibition is reported as 3%. In the case of `CC(C)Cc1cc(C(=O)Nc2cc(Br)ccc2O)no1`, the inhibition is reported as 60.7% (active). For `CCOc1cccc(-n2nnnc2-c2ccc(OC)cc2)c1`, the inhibition was 86.8% (active). `O=C(CSc1nnc(-c2ccco2)n1-c1ccccc1)NCCc1ccccc1` showed an inhibition of 0.2%. Work on `CCCc1[nH]nc2c1C(C1CC=CCC1)C(C#N)=C(N)O2` (stereo unspecified) yielded an inhibition of 5.6%. Compound `CCOc1c(OC)cc(C2C(C#N)=C(N)Oc3n[nH]c(-c4ccncc4)c32)cc1OC` (stereo unspecified) has an inhibition of -1.9%. With `Cc1ccccc1OCC(=O)Nc1ccc(N2CCN(C(=O)C(C)C)CC2)c(Cl)c1` the inhibition was 30.2% (active). `O=C1CCCN1CCCNc1ncnc2c1[nH]c1ccccc12` showed an inhibition of 2.2%. For `C=CCSc1nc2c(c(=O)[nH]1)C(C(C)C)C(C#N)=C(N)O2` (stereo unspecified), the inhibition was 0.8%. `CCN(CC)C(=O)CSc1nnc(-c2ccc(S(=O)(=O)NCc3ccccc3Cl)cc2)o1` showed an inhibition of -7.3%. With `CCOc1cc(N2CCOCC2)c(OCC)cc1NC(=O)COc1cccc2cccnc12` the inhibition was 37.5% (active). With `COc1ccc(Br)cc1S(=O)(=O)N1CCN=C1C` the inhibition was 2.5%. Compound `CN(C)c1ccnc2sc3c(=O)n(Cc4ccccc4)cnc3c12` has an inhibition of 14.6%. In the case of `CCOC(=O)c1cnc(-n2nc(C)cc2C)nc1Nc1cccc(C(C)=O)c1`, the inhibition is reported as 2.3%. For `Cc1ccc(S(=O)(=O)C2(S(=O)(=O)c3ccc(C)cc3)CCCC2)cc1`, the inhibition was 84% (active). In the case of `O=C(Cn1cnc2c(cnn2-c2ccccc2)c1=O)NCc1ccccc1`, the inhibition is reported as 35.9% (active). `CCNS(=O)(=O)c1ccc(NC(=O)Nc2cccc(OC)c2)cc1` gave an inhibition of -3.7%. With `Nc1c(C(=O)NCc2ccccc2)nnn1Cc1cccc(Cl)c1` the inhibition was 83.8% (active). For `COc1ccc(NC(=O)c2cccc(NC(=O)c3ccco3)c2)c(OC)c1`, the inhibition was -4.5%. For `CCOC(=O)COc1ccc(Cl)cc1C1NC(=O)NC(C)=C1C(C)=O` (stereo unspecified), the inhibition was -2.2%. In the case of `COc1ccc2[nH]c3ccc(OC)cc3c2c1`, the inhibition is reported as -4.4%. Compound `COC(=O)COc1ccc(S(=O)(=O)Nc2ccc(NC(C)=O)cc2)cc1` has an inhibition of -9.6%. `Cc1ccc2[nH]c(=O)c(COC(=O)c3ccccn3)cc2c1` showed an inhibition of -6.3%. Compound `CCOC(=O)N1CCN(C(=O)C2CC(c3ccc(F)cc3)=NO2)CC1` (stereo unspecified) has an inhibition of -1.7%. In the case of `C=C(C)COc1ccc(-c2n[nH]c(C)c2-c2ccccc2)c(O)c1`, the inhibition is reported as 22.9%. Work on `CCc1nnc(NC(=O)CSc2nnc(-c3ccncc3)n2Cc2ccccc2)s1` yielded an inhibition of -9.3%. In the case of `CC1CCCCN1S(=O)(=O)c1ccc(C(=O)Nc2nnc(-c3cccs3)o2)cc1` (stereo unspecified), the inhibition is reported as 101% (active). In the case of `CC(C)(O)C#Cc1ccc(C(=O)N2CCC(C(N)=O)(N3CCCCC3)CC2)cc1`, the inhibition is reported as -6.2%. With `CC1CCCN(Cc2nc3c(c(=O)n(C)c(=O)n3C)n2CC(=O)c2ccccc2)C1` (stereo unspecified) the inhibition was 4.9%. Work on `CCOC(=O)CSc1nnc(-c2cccc(Br)c2)o1` yielded an inhibition of -6.1%. Work on `CCOC(=O)C1CCN(C(c2cc3cc(C)cc(C)c3[nH]c2=O)c2nnnn2C2CCCCC2)CC1` (stereo unspecified) yielded an inhibition of -0.3%. For `Cc1cc(C)n(-c2ccc(Cl)c(C(=O)O)n2)n1`, the inhibition was -4.6%. With `COCCn1c(SCC(=O)Nc2cc(Cl)ccc2OC)nc2c(c1=O)SC(C)C2` (stereo unspecified) the inhibition was 6.8%. In the case of `O=C(CS(=O)(=O)c1cn(Cc2ccc(Cl)cc2)c2ccccc12)N1CCOCC1`, the inhibition is reported as 5.9%. For `CS(=O)(=O)N1CCN(C(=O)c2cc3ccccc3oc2=O)CC1`, the inhibition was -5.4%. `CCOC(=O)CSc1nnc(CNc2nc(-c3ccccc3)cs2)n1C` showed an inhibition of 0%. For `Cc1cnc(C(=O)OCC(=O)Nc2ccc(Cl)cc2Cl)cn1`, the inhibition was 7.4%. `CCOc1cc(-c2noc(CCC(=O)N3CCOCC3)n2)ccc1OC` gave an inhibition of -6.2%. `CC(=O)OC(C(=O)NCCc1ccccc1)c1cccnc1` (stereo unspecified) gave an inhibition of -5.8%.
